Reference: PMC6792352, “Limited Chemical Structural Diversity Found to Modulate Thyroid Hormone Receptor in the Tox21 Chemical Library” (Environmental Health Perspectives, 2019)
Structures can show the parent of a compound that is named as a salt. Where two headings read alike, the source gives them in different places.

System: thyroid hormone receptor (endogenous TRα and TRβ)
Parameters: species or system GH3-TRE-Luc (rat pituitary); GH3-TRE-Luc luciferase reporter, antagonist mode against 1 nM T3, loss of signal, qHTS
[1] = read-out: Average AC50 (uM) GH3-TRE-Antag, antagonist mode, 1 nM T3, no GH3 cytotoxicity hit, Average AC50 (uM) GH3-TRE-Antag, 24 h
[2] = read-out: Average AC50 (uM) GH3-TRE-Antag, antagonist mode, 1 nM T3, no GH3 cytotoxicity hit

SMILES | AC50 [1] | AC50 [2]
CCCCCCCCn1cc[n+](C)c1 [1-Methyl-3-octylimidazolium chloride] | 28.9 µM | –
OCCOCCN1CCN(C2=Nc3ccccc3Sc3ccccc32)CC1 [Quetiapine] | 34 µM | –
CC(C)c1c(C(=O)Nc2ccccc2)c(-c2ccccc2)c(-c2ccc(F)cc2)n1CC[C@@H](O)C[C@@H](O)CC(=O)O [Atorvastatin calcium] | 14.2 µM | –
N=C(N)NC(=O)c1nc(Cl)c(N)nc1N [Amiloride] | 16.4 µM | –
CCN(CC)CCOc1ccc2c(c1)C(=O)c1cc(OCCN(CC)CC)ccc1-2 [Tilorone] | – | 17.6 µM
COc1c(C)c2c(c(O)c1C/C=C(\C)CCC(=O)O)C(=O)OC2 [Mycophenolic acid] | – | 0.537 µM
O=C(O)C[C@H](O)C[C@H](O)/C=C/c1c(C2CC2)nc2ccccc2c1-c1ccc(F)cc1 [Pitavastatin calcium] | – | 46.3 µM
Nc1cc(Cl)c(N)c(Cl)c1 [2,6-Dichloro-1,4-benzenediamine] | – | 78 µM
CCCCC[Si](OCC)(OCC)OCC [Triethoxypentylsilane] | – | 45.9 µM
CC(C(=O)O)c1ccc(-c2ccccc2)c(F)c1 (stereo not drawn) [Flurbiprofen] | – | > 20 µM
O=C(c1ccc(O)cc1)c1ccc(Cl)cc1 [4-Hydroxy-4'-chlorobenzophenone] | – | 86.9 µM
CCCCCCCCCCCCCCCC(=O)O[C@@H]1CC(C)=C(/C=C/C(C)=C/C=C/C(C)=C/C=C/C=C(C)/C=C/C=C(C)/C=C/C2=C(C)C[C@@H](OC(=O)CCCCCCCCCCCCCCC)CC2(C)C)C(C)(C)C1 [Physalien] | – | 39.2 µM
OCCN1CCNCC1 [1-Piperazineethanol] | – | 74.1 µM
CCC(C)COC(=O)CC(C)C (stereo not drawn) [2-Methylbutyl isovalerate] | – | 71.8 µM
COc1ccc(-c2cc(=S)ss2)cc1 [Anethole trithione] | – | > 50 µM
O=C(COc1ccc(Cl)cc1)OCCNC12CC3CC(CC(C3)C1)C2 [Adafenoxate] | – | 26 µM
CN(CCOc1ccc(CC2SC(=O)NC2=O)cc1)c1ccccn1 (stereo not drawn) [Rosiglitazone maleate] | – | 75.1 µM
COc1ccc(CN(CCN(C)C)c2ccccn2)cc1 [Pyrilamine maleate] | – | 32.2 µM
Cc1cccc(Oc2ccccc2)c1 [1-Methyl-3-phenoxybenzene] | – | 82.5 µM
CC(C)NC(=O)N1CC(=O)N(c2cc(Cl)cc(Cl)c2)C1=O [Iprodione] | – | 59.3 µM

SMILES | AC50 [1] | AC50 [2]
S=C(NC1CCCCC1)NC1CCCCC1 [N,N'-Dicyclohexylthiourea] | – | 58.2 µM
O=C1c2ccccc2C(=O)N1CCc1noc(-c2ccc(CN3CCCCCC3)s2)n1 [PharmaGSID_48172] | – | 75.2 µM
CCCC[C@H](CC)COC(=O)/C=C/c1ccc(OC)cc1 [Octinoxate] | – | > 50 µM
CCN(CCCCOC(=O)c1ccc(OC)c(OC)c1)C(C)Cc1ccc(OC)cc1 (stereo not drawn) [Mebeverine hydrochloride] | – | 13.7 µM
CCOC(=O)Cn1cccc1-c1nc(-c2ccc(OC)cc2)c(-c2ccc(OC)cc2)s1 [Pamicogrel] | – | 14.5 µM
O=C(O)Cc1sc(-c2ccccc2)nc1-c1ccc(Cl)cc1 [Fentiazac] | – | > 50 µM
Cc1ccc(Nc2nccc(N(C)c3ccc4c(C)n(C)nc4c3)n2)cc1S(N)(=O)=O [Pazopanib] | – | 14 µM
CCC(Cc1c(I)cc(I)c(N)c1I)C(=O)O (stereo not drawn) [Iopanoic acid] | – | > 20 µM
CNC(=S)NC [N,N'-Dimethylthiourea] | – | 72 µM
CCCCCC[n+]1ccccc1 [1-Hexylpyridinium bromide] | 62.1 µM | –
Cl[C@H]1[C@H](Cl)[C@@H](Cl)[C@@H](Cl)[C@H](Cl)[C@H]1Cl [Lindane] | – | 81.2 µM
CCCCCCCCCCCCCCC(Br)C(=O)O (stereo not drawn) [2-Bromohexadecanoic acid] | – | 53.6 µM
Cc1ccc(C(=O)C(C)CN2CCCCC2)cc1 (stereo not drawn) [Tolperisone hydrochloride] | – | > 50 µM
O=C(O)c1nn(Cc2ccc(Cl)cc2Cl)c2ccccc12 [Lonidamine] | – | > 50 µM
c1ccc2c(c1)Oc1ccccc1S2 [Phenoxathiin] | – | > 90 µM
Cc1occc1SSc1ccoc1C [Bis(2-methyl-3-furyl)disulfide] | – | 65.9 µM
CCCCCCCCCC/C=C/C1CC(=O)OC1=O (stereo not drawn) [3-(Dodecenyl)dihydro-2,5-furandione] | – | > 90 µM
C=CC(=O)OCCC#N [2-Cyanoethyl prop-2-enoate] | – | 62.7 µM
Nc1ccc(Br)cc1 [4-Bromoaniline] | – | 47.9 µM
